According to PubChem BioAssay AID1159580 (chemical genetic matrix, 2015):
Values joined by “and” are separate entries in the source; they are usually repeats but may differ in a detail not shown here. Equal entries are not always repeated. About 2,000 (36%) of roughly 5,500 compounds were called active. Not shown: some 18% with an inconclusive outcome. Cut-off read from the data, not from the text of the source: active = normalized growth mostly below about 0.91 (no sharp cut-off); inconclusive = no clear call, values can overlap the other calls; inactive = mostly above about 0.92. This is one part of the list.

Experiment: chemical genetic growth profiling, strain panel (AID 1159580);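 note: tested at 20 µM; growth read once vehicle control cultures reached saturation at 30 °C; 1 = growth at the plate median or of vehicle wells; lower values mean less growth of the strain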
Conditions: S. cerevisiae deletion strains, growth OD

Measured: normalized growth

CC1(C)S[C@@H]2[C@H](NC(=O)C(C(=O)O)c3ccccc3)C(=O)N2[C@H]1C(=O)O (stereo partly drawn)
inactive: locus YAL021C, strain ccr4, stronger effect = lower value 0.979 | locus YAL026C, strain drs2, stronger effect = lower value 0.979 | locus YAL030W, strain snc1, stronger effect = lower value 0.985 | locus YBL061C, strain skt5, stronger effect = lower value 0.959 | locus YBR009C, strain hhf1, stronger effect = lower value 0.934 | locus YBR021W, strain FUR4, stronger effect = lower value 0.998 | locus YBR023C, strain chs3, stronger effect = lower value 0.966 | locus YBR171W, strain sec66, stronger effect = lower value 0.948 | locus YBR229C, strain ROT2, stronger effect = lower value 0.987 | locus YBR231C, strain swc5, stronger effect = lower value 1 | locus YBR279W, strain paf1, stronger effect = lower value 0.985 | locus YCL011C, strain gbp2, stronger effect = lower value 0.933 | locus YCL016C, strain dcc1, stronger effect = lower value 0.938 | locus YCL029C, strain bik1, stronger effect = lower value 0.99 | locus YCL061C, strain MRC1, stronger effect = lower value 0.976 | locus YCL069W, strain vba3, stronger effect = lower value 0.985 | locus YCR088W, strain abp1, stronger effect = lower value 0.996 | locus YDL005C, strain med2, stronger effect = lower value 0.999 | locus YDL035C, strain GPR1, stronger effect = lower value 1.02 | locus YDL040C, strain nat1, stronger effect = lower value 0.997 | locus YDL074C, strain BRE1, stronger effect = lower value 0.995 | locus YDL101C, strain DUN1, stronger effect = lower value 0.982 | locus YDL134C, strain PPH21, stronger effect = lower value 0.999 | locus YDL185W, strain tfp1, stronger effect = lower value 0.982 | locus YDL192W, strain arf1, stronger effect = lower value 0.98 | locus YDR001C, strain nth1, stronger effect = lower value 0.98 | locus YDR069C, strain doa4, stronger effect = lower value 0.978 | locus YDR101C, strain arx1, stronger effect = lower value 0.994 | locus YDR137W, strain rgp1, stronger effect = lower value 0.944 | locus YDR159W, strain sac3, stronger effect = lower value 1.01 | locus YDR162C, strain NBP2, stronger effect = lower value 1.01 | locus YDR195W, strain ref2 0.987 | locus YDR297W, strain sur2, stronger effect = lower value 0.969 | locus YDR318W, strain mcm21, stronger effect = lower value 0.99 | locus YDR334W, strain swr1, stronger effect = lower value 0.926 | locus YDR335W, strain msn5, stronger effect = lower value 0.978 | locus YDR388W, stronger effect = lower value 0.995 | locus YDR392W, strain spt3, stronger effect = lower value 0.895 | locus YDR502C, strain sam2, stronger effect = lower value 0.995 | locus YEL003W, strain gim4, stronger effect = lower value 0.99 | locus YEL037C, strain rad23, stronger effect = lower value 0.977 | locus YEL061C, strain CIN8 (second series), stronger effect = lower value 0.989 | locus YEL061C, strain CIN8, stronger effect = lower value 1 | locus YER015W, strain faa2, stronger effect = lower value 0.986 | locus YER016W, strain bim1, stronger effect = lower value 0.962 | locus YER110C, stronger effect = lower value 0.979 | locus YER111C, strain swi4, stronger effect = lower value 0.979 | locus YER155C, strain BEM2 (second series), stronger effect = lower value 1.03 | locus YER155C, strain BEM2, stronger effect = lower value 0.991 | locus YER167W, strain BCK2, stronger effect = lower value 0.993 | locus YFR010W, strain ubp6, stronger effect = lower value 0.962 | locus YGL078C, strain dbp3, stronger effect = lower value 0.993 | locus YGL086W, strain mad1, stronger effect = lower value 0.989 | locus YGL167C, strain pmr1, stronger effect = lower value 0.96 | locus YGL173C, strain kem1, stronger effect = lower value 0.96 | locus YGL227W, strain vid30, stronger effect = lower value 0.985 | locus YGL240W, strain doc1, stronger effect = lower value 1.01 | locus YGL248W, strain PDE1, stronger effect = lower value 0.982 | locus YGL253W, strain hxk2, stronger effect = lower value 0.982 | locus YGR135W, strain pre9, stronger effect = lower value 0.988 | locus YGR252W, strain gcn5, stronger effect = lower value 0.981 | locus YHR013C, strain ard1, stronger effect = lower value 0.949 | locus YHR027C, strain rpn1, stronger effect = lower value 0.945 | locus YHR030C, strain SLT2, stronger effect = lower value 0.991 and 1.01 | locus YHR079C, strain IRE1 (second series), stronger effect = lower value 0.989 | locus YHR079C, strain IRE1, stronger effect = lower value 1.02 | locus YHR094C, strain hxt1, stronger effect = lower value 0.984 | locus YHR129C, strain ARP1, stronger effect = lower value 0.99 | locus YHR142W, strain chs7, stronger effect = lower value 0.934 | locus YHR200W, strain rpn10, stronger effect = lower value 0.985 | locus YIL066C, strain RNR3, stronger effect = lower value 1.01 | locus YIL073C, strain SPO22, stronger effect = lower value 1.03 | locus YIL125W, strain kgd1, stronger effect = lower value 0.984 | locus YIR030C, strain dcg1, stronger effect = lower value 0.987 | locus YJL092W, strain hpr5, stronger effect = lower value 0.968 | locus YJL095W, strain BCK1 (second series), stronger effect = lower value 0.975 | locus YJL095W, strain BCK1, stronger effect = lower value 0.978 and 1 | locus YJL115W, strain asf1, stronger effect = lower value 0.952 | locus YJL129C, strain trk1, stronger effect = lower value 0.944 | locus YJL134W, strain LCB3, stronger effect = lower value 0.992 | locus YJL154C, strain vps35, stronger effect = lower value 0.982 | locus YJL164C, strain tpk1, stronger effect = lower value 0.962 | locus YJL166W, strain qcr8, stronger effect = lower value 0.977 | locus YJL168C, strain set2, stronger effect = lower value 0.984 | locus YJL187C, strain SWE1 (second series), stronger effect = lower value 0.988 | locus YJL187C, strain SWE1, stronger effect = lower value 0.979 | locus YJR043C, strain POL32, stronger effect = lower value 1.01 | locus YJR066W, strain TOR1, stronger effect = lower value 0.992
